Assay [1] in a line: ATG_CRE_CIS: Attagene CIS-FACTORIAL HepG2 Assay for human cAMP Responsive Element (CRE) binding protein 3 (AID 2282926). The conditions noted are these: HepG2 CRE cis-reporter, Attagene multiplexed mRNA; actives raise or lower the signal. The method, boiled down:
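HepG2 cells transiently transfected with cis-element-driven multiple reporter transcription units; CRE reporter mRNA measured 24 h after dosing by RT-PCR, 6-FAM labelling, HpaI digestion and capillary electrophoresis. Bidirectional fit versus DMSO baseline.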

In assay [2] the target is CCAAT/enhancer-binding protein beta (Homo sapiens) (UniProt P17676). Nature of the assay: ATG_C_EBP_CIS: Attagene CIS-FACTORIAL HepG2 Assay for human CCAAT/Enhancer Binding Protein (C/EBP) beta (AID 2282927). The conditions noted are these: HepG2 Attagene cis-factorial transcription factor reporter; actives raise or lower the signal. The method, boiled down: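 Transiently transfected HepG2 (MRTU library, endogenous TF-driven promoters); 24 h dosing; total RNA → oligo(dT) RT → PCR → 6-FAM primer extension → HpaI digest → CE; fit bidirectionally vs DMSO.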
Sequence of CCAAT/enhancer-binding protein beta (Homo sapiens) (P17676 whole entry, looked up): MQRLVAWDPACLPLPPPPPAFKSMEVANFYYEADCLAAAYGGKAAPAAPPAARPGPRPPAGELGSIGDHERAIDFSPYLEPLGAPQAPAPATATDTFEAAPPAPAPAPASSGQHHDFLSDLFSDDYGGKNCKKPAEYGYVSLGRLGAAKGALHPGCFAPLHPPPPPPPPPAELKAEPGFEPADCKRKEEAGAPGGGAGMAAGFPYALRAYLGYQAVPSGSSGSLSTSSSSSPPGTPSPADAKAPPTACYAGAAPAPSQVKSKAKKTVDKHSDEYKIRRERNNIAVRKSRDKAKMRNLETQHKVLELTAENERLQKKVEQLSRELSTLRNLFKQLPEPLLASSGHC

The nature of assay [3]: ATG_DR4_LXR_CIS: Attagene CIS-FACTORIAL HepG2 Assay for human Liver X Receptor (LXR), DR4 submotif (AID 2282929). The conditions noted are these: HepG2 Attagene DR4 cis-reporter, mRNA transcription; actives raise or lower the signal. In outline: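 Transiently transfected HepG2 liver cells; cis-regulated reporters; 24 h dosing. RT-PCR plus CE read-out of reporter mRNA. DMSO baseline, bidirectional curve fitting.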

Assay [4] addresses Aryl hydrocarbon receptor (Homo sapiens) (UniProt P35869). Nature of the assay: ATG_Ahr_CIS: Attagene CIS-FACTORIAL HepG2 Assay for human Aryl Hydrocarbon Receptor (Ahr) (AID 2282930). The conditions noted are these: HepG2 AhR cis-factorial reporter transcription; actives raise or lower the signal. The method, boiled down: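 Read-out: reporter mRNA quantified by RT-PCR with fluorescent primer extension and capillary electrophoresis. Human HepG2 liver cells carried transfected cis-promoter reporter units and were exposed to chemical for 24 h; gain or loss fitted relative to DMSO.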

The nature of assay [5]: ATG_AP_2_CIS: Attagene CIS-FACTORIAL HepG2 Assay for human Activator Protein 2 (AP-2) (AID 2282932). The following applies: HepG2 AP-2 cis-reporter, Attagene transcription factor profiling; actives raise or lower the signal. The method, boiled down:
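HepG2 cells transiently transfected with cis-element reporter units and exposed for 24 h. Reporter mRNA measured by RT-PCR, FAM labelling, HpaI digestion and capillary electrophoresis. Changes in either direction fitted relative to DMSO.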

Assay [6] can be described thus: ATG_BRE_CIS: Attagene CIS-FACTORIAL HepG2 Assay for human Bone Morphogenetic Protein (BMP) Response Element (BRE) (AID 2282933). The following applies: HepG2 BMP response element reporter, Attagene transcription factor profiling; actives raise or lower the signal. The method, boiled down: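 After a 24 h chemical treatment, transiently transfected HepG2 cells were lysed for RNA; reporter transcripts were quantified by fluorescent RT-PCR and capillary electrophoresis, normalised to DMSO.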

Assay [7] has as its target Transcription factor E2F1 (Homo sapiens) (UniProt Q01094). The assay can be described thus: ATG_E2F_CIS: Attagene CIS-FACTORIAL HepG2 Assay for human E2F Transcription Factor 1 (AID 2282935). The conditions noted are these: HepG2 Attagene cis-reporter, E2F reporter RNA transcripts; actives raise or lower the signal. The method, boiled down:
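Endogenous E2F1 activity read through cis-promoter reporter units transfected into HepG2. After 24 h compound treatment, reporter mRNA measured by RT-PCR, HpaI digestion and capillary electrophoresis. Bidirectional fit versus DMSO.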

The nature of assay [8]: ATG_E_Box_CIS: Attagene CIS-FACTORIAL HepG2 Assay for human Enhancer Box (E-box) (AID 2282936). The following applies: HepG2 E-box cis-reporter transcription, actives raise or lower the signal. In outline: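 HepG2 cells transiently transfected with multiplexed cis-element reporter units, dosed 24 h; reporter mRNA quantified by RT-PCR, 6-FAM labelling, HpaI digestion and capillary electrophoresis. E-box (USF1) signal fitted bidirectionally vs DMSO.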

The nature of assay [9]: ATG_M_61_CIS: Attagene CIS-FACTORIAL HepG2 Assay for M61 Transcription Factor (Internal Marker) (AID 2282937). The following applies: HepG2 Attagene CIS-FACTORIAL M61 internal marker reporter; actives raise or lower the signal. The method, boiled down:
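Multiplexed reporter mRNA assay, HepG2 human hepatoma cells, 24 h treatment. Signal: FAM-labelled, HpaI-digested RT-PCR fragments by CE. Fit: bidirectional, baseline DMSO.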

Assay [10] can be described thus: ATG_EGR_CIS: Attagene CIS-FACTORIAL HepG2 Assay for human Early Growth Response 1 (EGR1) (AID 2282938). The conditions noted are these: HepG2 Attagene CIS-FACTORIAL EGR reporter mRNA; actives raise or lower the signal. In outline:
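Multiplexed cis-reporter system in human hepatoma HepG2 cells, transiently transfected. Cells are dosed for 24 h; reporter transcripts are amplified, fluorescently tagged and sized by capillary electrophoresis, with DMSO as negative control.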

Assay [11] can be described thus: ATG_M_19_CIS: Attagene CIS-FACTORIAL HepG2 Assay for M19 Transcription Factor (Internal Marker) (AID 2282939). The following applies: HepG2 Attagene CIS-FACTORIAL M19 internal marker reporter; actives raise or lower the signal. The method, boiled down:
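In this multiplexed cell assay, transiently transfected HepG2 reporter units report endogenous transcription-factor activity; after 24 hours of treatment, labelled reporter cDNA fragments are quantified by capillary electrophoresis and fitted bidirectionally against DMSO.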

Assay [12] concerns the target Hepatocyte nuclear factor 3-beta (Homo sapiens) (UniProt Q9Y261). The assay can be described thus: ATG_FoxA2_CIS: Attagene CIS-FACTORIAL HepG2 Assay for human Forkhead box A2 (FOXA2) (AID 2282942). The following applies: HepG2 cis-reporter transcription factor activity, 24 h; actives raise or lower the signal. In outline: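 Multiplexed cis-element reporter assay in transiently transfected HepG2. Twenty-four hours post-dosing, RNA was reverse-transcribed, amplified, FAM-labelled, HpaI-digested and separated by CE. Activity gain or loss relative to DMSO.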

A short description of assay [13]: ATG_FoxO_CIS: Attagene CIS-FACTORIAL HepG2 Assay for human Forkhead box O (FoxO) (AID 2282943). The following applies: HepG2 Attagene cis-reporter, FoxO element, mRNA; actives raise or lower the signal. The method, boiled down: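 Read-out: fluorescence of 6-FAM-labelled reporter cDNA fragments resolved by capillary electrophoresis. Transiently transfected HepG2 cells were dosed for 24 h; activity fitted in both directions relative to DMSO controls.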

A short description of assay [14]: ATG_GATA_CIS: Attagene CIS-FACTORIAL HepG2 Assay for human GATA Binding Protein (AID 2282944). The conditions noted are these: HepG2 GATA cis-element reporter, Attagene multiplex mRNA; actives raise or lower the signal. The method, boiled down: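 Measures endogenous transcription factor-driven reporter mRNA in HepG2 cells transiently carrying cis-regulated constructs. 24 h dosing; RNA via oligo(dT) reverse transcription, PCR, HpaI digestion, capillary electrophoresis; fitted relative to DMSO.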

Assay [15] can be described thus: ATG_GLI_CIS: Attagene CIS-FACTORIAL HepG2 Assay for human Zinc Finger Protein GLI1 (AID 2282945). The following applies: HepG2, Attagene cis-factorial reporter mRNA, GLI element; actives raise or lower the signal. In outline: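 Transiently transfected HepG2 cells report endogenous transcription factor activity via cis-element-driven reporter units. After 24 h compound exposure, reporter mRNA was measured by RT-PCR with capillary electrophoresis; bidirectional fitting against DMSO baseline.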

Assay [16] is described as follows: ATG_AP_1_CIS: Attagene CIS-FACTORIAL HepG2 Assay for human Activator Protein 1 (AP-1) (AID 2282931). The conditions noted are these: HepG2 Attagene cis-factorial AP-1 reporter mRNA; actives raise or lower the signal. The method, boiled down:
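We transfected HepG2 cells transiently with a set of cis-regulated reporter transcription units, dosed them for 24 h, and quantified reporter mRNA via RT-PCR and capillary electrophoresis, scoring gain or loss of signal relative to DMSO.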

The target in assay [17] is Retinoic acid receptor alpha (Homo sapiens) (UniProt P10276). The assay can be described thus: ATG_DR5_RAR_CIS: Attagene CIS-FACTORIAL HepG2 Assay for human Retinoic Acid Receptor Alpha (RARE), DR5 submotif (AID 2282934). The following applies: HepG2 Attagene cis-factorial RARE DR5 reporter, mRNA; actives raise or lower the signal. The method, boiled down: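 Read-out: DR5-driven reporter transcript measured by RT-PCR, 6-FAM primer extension, HpaI digest and capillary electrophoresis. Human HepG2 liver cells carry transiently transfected cis-element reporter constructs; dosing lasts 24 h. Gain or loss of signal fitted against DMSO baseline.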
Sequence of Retinoic acid receptor alpha (Homo sapiens) (P10276 whole entry, looked up): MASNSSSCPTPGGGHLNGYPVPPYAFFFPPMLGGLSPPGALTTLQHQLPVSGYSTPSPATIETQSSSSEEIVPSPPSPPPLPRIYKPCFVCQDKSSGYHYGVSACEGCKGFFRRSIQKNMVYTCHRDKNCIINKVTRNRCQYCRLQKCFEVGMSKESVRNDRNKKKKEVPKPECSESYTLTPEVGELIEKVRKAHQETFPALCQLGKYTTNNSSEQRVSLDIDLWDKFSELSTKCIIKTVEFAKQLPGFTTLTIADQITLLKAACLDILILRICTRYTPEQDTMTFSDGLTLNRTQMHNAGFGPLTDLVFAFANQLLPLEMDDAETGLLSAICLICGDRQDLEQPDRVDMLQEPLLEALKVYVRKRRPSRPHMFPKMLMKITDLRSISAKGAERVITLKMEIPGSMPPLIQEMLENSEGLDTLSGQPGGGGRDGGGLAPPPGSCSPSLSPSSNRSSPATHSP

The nature of assay [18]: ATG_Ets_CIS: Attagene CIS-FACTORIAL HepG2 Assay for human Erythroblast Transformation Specific (ETS) (AID 2282941). The conditions noted are these: HepG2 ETS cis-reporter transcription, actives raise or lower the signal. The method, boiled down: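 HepG2 cells transfected with multiple cis-regulated reporter units measuring endogenous ETS-driven transcription, 24 h after dosing. Reporter mRNA quantified by RT-PCR with capillary electrophoresis; bidirectional fit relative to DMSO.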

The nature of assay [19]: ATG_ERE_CIS: Attagene CIS-FACTORIAL HepG2 Assay for Estrogen Response Element (ERE) (AID 2282940). The following applies: HepG2 ERE cis-reporter, Attagene RNA transcript; actives raise or lower the signal. In outline:
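Measuring endogenous transcription factor output, the assay doses transfected HepG2 cells for 24 hours and quantifies reporter transcripts by fluorescent RT-PCR and capillary electrophoresis, with DMSO as baseline.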

The source made the active and inactive calls. How the source made its calls: active means hit-call score of the fitted dose curve at least 0.9, where 1 is the maximum; inactive means score below 0.9.

Sequence of Aryl hydrocarbon receptor (Homo sapiens) (P35869 whole entry, looked up): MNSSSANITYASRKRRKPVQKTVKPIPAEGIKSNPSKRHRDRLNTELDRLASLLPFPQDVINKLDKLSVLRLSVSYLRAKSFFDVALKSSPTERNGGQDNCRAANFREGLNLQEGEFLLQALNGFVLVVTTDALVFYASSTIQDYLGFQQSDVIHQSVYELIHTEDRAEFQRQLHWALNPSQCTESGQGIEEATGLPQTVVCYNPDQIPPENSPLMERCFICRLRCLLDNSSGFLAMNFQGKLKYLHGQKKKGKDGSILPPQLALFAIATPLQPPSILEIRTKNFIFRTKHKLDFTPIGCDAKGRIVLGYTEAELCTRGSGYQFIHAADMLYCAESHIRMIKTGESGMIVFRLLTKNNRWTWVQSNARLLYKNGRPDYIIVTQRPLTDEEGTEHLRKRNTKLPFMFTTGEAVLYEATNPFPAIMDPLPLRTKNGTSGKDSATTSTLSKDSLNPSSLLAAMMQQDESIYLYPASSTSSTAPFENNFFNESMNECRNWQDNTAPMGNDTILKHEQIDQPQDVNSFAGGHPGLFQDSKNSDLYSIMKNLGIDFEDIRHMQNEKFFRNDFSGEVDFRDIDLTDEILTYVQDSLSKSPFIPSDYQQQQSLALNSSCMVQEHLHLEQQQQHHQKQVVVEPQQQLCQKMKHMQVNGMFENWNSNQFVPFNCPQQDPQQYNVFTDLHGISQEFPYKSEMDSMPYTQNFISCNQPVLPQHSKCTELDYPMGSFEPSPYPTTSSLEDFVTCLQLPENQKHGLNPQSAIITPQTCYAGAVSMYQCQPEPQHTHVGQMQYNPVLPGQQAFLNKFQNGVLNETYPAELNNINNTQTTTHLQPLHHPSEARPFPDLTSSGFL
Sequence of Transcription factor E2F1 (Homo sapiens) (Q01094 whole entry, looked up): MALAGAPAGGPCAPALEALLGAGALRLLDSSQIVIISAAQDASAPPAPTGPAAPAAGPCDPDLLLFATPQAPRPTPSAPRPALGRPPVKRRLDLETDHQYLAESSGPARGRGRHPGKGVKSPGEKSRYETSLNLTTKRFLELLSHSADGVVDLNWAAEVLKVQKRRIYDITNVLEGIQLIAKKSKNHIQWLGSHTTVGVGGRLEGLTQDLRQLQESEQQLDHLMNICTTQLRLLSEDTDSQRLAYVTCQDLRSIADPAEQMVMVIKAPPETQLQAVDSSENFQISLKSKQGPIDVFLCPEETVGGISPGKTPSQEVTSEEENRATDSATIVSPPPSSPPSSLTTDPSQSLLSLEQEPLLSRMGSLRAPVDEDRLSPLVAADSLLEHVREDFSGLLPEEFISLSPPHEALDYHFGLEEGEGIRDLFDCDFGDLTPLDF
Sequence of Hepatocyte nuclear factor 3-beta (Homo sapiens) (Q9Y261 whole entry, looked up): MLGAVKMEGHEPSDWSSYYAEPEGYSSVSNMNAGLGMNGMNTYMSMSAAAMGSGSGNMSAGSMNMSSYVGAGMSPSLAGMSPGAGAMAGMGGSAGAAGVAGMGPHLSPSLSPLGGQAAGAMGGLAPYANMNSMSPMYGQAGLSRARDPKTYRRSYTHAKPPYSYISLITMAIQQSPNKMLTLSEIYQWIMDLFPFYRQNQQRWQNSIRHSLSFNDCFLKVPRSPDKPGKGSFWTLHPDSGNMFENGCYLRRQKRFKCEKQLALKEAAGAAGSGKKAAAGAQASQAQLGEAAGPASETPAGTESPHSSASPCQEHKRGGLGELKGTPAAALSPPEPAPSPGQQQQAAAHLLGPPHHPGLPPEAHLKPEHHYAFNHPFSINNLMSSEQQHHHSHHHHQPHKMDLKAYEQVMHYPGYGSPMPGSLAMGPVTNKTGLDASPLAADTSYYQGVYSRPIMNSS

Take `Cc1cccc(C)c1C`: the outcome in assay [1], in assay [2], in assay [3], in assay [4], in [5] and in assay [6] was inactive. Besides, the compound was called inactive in assay [7], in [8], in assay [9], in assay [10], in assay [11] and in assay [12]. For the same compound, the compound was classed as inactive in assay [13], in assay [14] and in assay [15].
`CCCCC[Si](OCC)(OCC)OCC`: the call in assay [1], in [2], in assay [3], in assay [4], in [16] and in [5] was inactive. The compound was classed as inactive in [6], in assay [17], in assay [7], in assay [9], in assay [10] and in [11]. The compound was classed as inactive in [12], in [13], in assay [14] and in assay [15].
On to `C=C(C)[C@@H]1CC[C@@H](C)C[C@@H]1O`, for which the outcome in [1], in assay [2], in assay [3], in [4], in assay [5] and in [6] was inactive. For the same compound, the compound was called inactive in [7], in assay [8], in [9], in assay [10], in assay [11] and in assay [18]. Besides, the call in [13], in [14] and in [15] was inactive.
Take `COC(C)CCO` (configuration not stated): the compound was called inactive in assay [1], in [2], in assay [3], in [4], in assay [5] and in assay [6]. Also, the compound was classed as inactive in assay [17], in [7], in [8], in [9], in [10] and in assay [11]. The result in assay [18], in [12], in [13] and in assay [14] was inactive. In assay [16], the concentration at half-maximal activity (AC50) (as a rule, the midpoint of the concentration-response curve, whichever way the signal moves) is 42.4 µM (active).
`O=S(=O)(O)NC1CCCCC1`: the compound was called inactive in assay [1], in assay [2], in [16], in assay [5], in assay [6] and in assay [17]. Besides, the result in assay [7], in assay [8], in [9], in assay [10], in [11] and in [12] was inactive. In addition, the compound was called inactive in [13], in assay [14] and in [15].
In the case of `O=C[C@@H](O)[C@H](O)[C@H](O)CO`, the result in assay [1], in [2], in assay [3], in [4], in assay [16] and in assay [5] was inactive. Also, the call in assay [6], in [17], in assay [7], in [8], in [10] and in assay [11] was inactive. Also, the outcome in assay [18], in [12], in [13] and in [14] was inactive.
With `NC(N)=NC(=O)c1nc(Cl)c(N)nc1N`, the compound was classed as inactive in assay [1], in [2], in [4], in [16], in assay [5] and in [6]. In addition, the result in assay [7], in [8], in assay [9], in [10], in assay [11] and in [19] was inactive. The result in assay [18], in assay [12], in [13] and in [15] was inactive. Also, in assay [3], the AC50 was 149 µM (active).
In the case of `Clc1ccc(Cl)c(Cl)c1Cl`, the compound was called inactive in assay [1], in [2], in [3], in [16], in assay [5] and in assay [6]. Moreover, the outcome in [8], in assay [9], in assay [10], in assay [11], in assay [18] and in assay [12] was inactive. For the same compound, the compound was classed as inactive in assay [13], in assay [14] and in assay [15]. Besides, the concentration at half-maximal activity (AC50) in assay [4] was 31.7 µM (active).
